Hits are enriched below; roughly 1.8% of the tested compounds scored in any of these assays.
HEK293 tox: cytotoxic in the GLP-1 receptor inverse agonist counter-screen. HEK293 cAMP-luciferase reporter cells, luminescence, 24 h. Potency, µM (doses to about 38.3 µM), most hits filed as inhibitors. 410,000 tested, 0.13% active;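 further: loss of luciferase light is scored as toxicity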
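Seeding density was 200 cells/uL; after overnight-length (12 h) culture, 23 nL compounds went on for 24 h at 37 °C. Readout used a luciferase detection reagent, luminescence taken after 12 min at room temperature.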
Pin1 inhibitor: blocks the human prolyl isomerase Pin1; Pin1 FP peptide displacement, HiFluor488, 10 min; Q13526; 390,000 tested, 0.009% active; Potency, µM (titrated, usually from 115 µM), hits mostly inhibitors; active means well fitted inhibition curve with a large enough effect in the polarisation, with a control signal flat, not every such curve was filed as active; inconclusive means small, poorly fitted or top-dose-only effect, or effect the other way, or a change in a side signal; inactive means no such curve, though single readings can be large or run the other way; the % refers to the polarisation
Target sequence (Q13526 whole entry, looked up): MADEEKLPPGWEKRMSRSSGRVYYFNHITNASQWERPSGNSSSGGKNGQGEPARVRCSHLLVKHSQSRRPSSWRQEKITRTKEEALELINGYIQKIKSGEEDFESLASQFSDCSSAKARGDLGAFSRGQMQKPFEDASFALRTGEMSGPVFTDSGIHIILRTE
GLP-1R agonist: activates the human GLP-1 receptor | HEK293 GLP-1R CRE-luciferase, luminescence, 4-6 h; cells express a hypersensitive GLP-1R form | 380,000 tested, 0.007% active | Potency, µM (series often up to 45.6 µM), hits mostly activators | P43220
GLP1R inv ag: GLP-1 receptor (human) inverse agonism; P43220; HEK293 GLP-1R CRE-luciferase, luminescence, 24 h; GLP-1R form is constitutively active; Potency, µM (top dose mostly 38.3 µM), hits mostly inhibitors; 410,000 tested, 1.6% active; AID 624417; further: nearly all actives have a fitted effect of over 55% in size
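Seeding at 200 cells/uL, 12 h culture, 24 hr compound treatment, then luciferase reagent and a luminescence read; cells are HEK293 stably expressing a constitutively active GLP-1R plus cAMP-responsive luciferase.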
PGK inhibitor: T. brucei PGK inhibition; P07378; Potency, µM (doses to about 57.5 µM), usual class: inhibitors; PGK/GAPDH coupled, Kinase-Glo luminescence, 60 min; 380,000 tested, 0.043% active; further: nearly all actives have a fitted effect of over 60% in size
Target sequence (P07378 whole entry, looked up): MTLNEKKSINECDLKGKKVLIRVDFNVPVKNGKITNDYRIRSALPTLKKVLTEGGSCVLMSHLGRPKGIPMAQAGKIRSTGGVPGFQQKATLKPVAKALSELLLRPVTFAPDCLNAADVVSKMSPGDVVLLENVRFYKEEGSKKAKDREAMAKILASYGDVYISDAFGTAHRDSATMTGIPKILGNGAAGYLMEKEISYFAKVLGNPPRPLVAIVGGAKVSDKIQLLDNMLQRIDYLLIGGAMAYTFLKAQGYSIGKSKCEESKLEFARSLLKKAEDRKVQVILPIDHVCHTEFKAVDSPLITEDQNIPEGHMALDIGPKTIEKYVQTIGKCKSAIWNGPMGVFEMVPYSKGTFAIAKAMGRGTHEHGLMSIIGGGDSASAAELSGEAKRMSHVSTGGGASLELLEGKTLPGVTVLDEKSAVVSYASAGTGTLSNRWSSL
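Luminescent ATP detection (Kinase-Glo Plus) follows a 60-minute room-temperature incubation, with wells lacking PGK as controls. Buffer: 100 mM TEA (pH 7.6), 5 mM MgCl2, 0.01% Tween-20. Coupling enzyme GAPDH (100 nM final) supplies unstable 1,3-BPG in-well.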
Tb PFK inh: blocks T. brucei phosphofructokinase; O15648; T. brucei PFK, ADP-Glo luminescence; Potency, µM (top dose mostly 57.5 µM), most hits filed as inhibitors; 330,000 tested, 0.17% active; further: nearly all actives have a fitted effect of over 60% in size
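1.25 nM PFK with 0.5 mM F6P and 0.1 mM ATP in 0.1 M TEA pH 8.0, 5 mM MgCl2, incubated 45 min at room temperature; ADP measured by ADP-Glo luminescence; compounds titrated up to 57 uM.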
Hits are given with their value; . = inactive; ? = inconclusive; / = not tested or not shown. Unless noted, the call rests on the fitted dose curve; in most records, active means well fitted curve in the direction sought with a large enough effect; inconclusive means small, poorly fitted or top-dose-only effect, or another doubt; inactive means no such curve, though single readings can be large; an effect the other way counts as inactive or inconclusive.

SMILES	HEK293 tox	Pin1 inhibitor	GLP-1R agonist	GLP1R inv ag	PGK inhibitor	Tb PFK inh
CN(CC(=O)Nc1cccc(F)c1)C(=O)c1cn(-c2ccccc2)nc1-c1ccccc1	.	.	.	?	.	.
O=C(C1CCCCC1)N(Cc1cccnc1)c1nc2c(F)cccc2s1	.	.	/	8.9µM	.	/
Nc1cccc(S(=O)(=O)N2CCN(S(=O)(=O)c3c(F)cccc3F)CC2)c1	/	.	/	/	/	/
COc1ccc(NC(=O)N(C)[C@H]2C[C@H]3c4[nH]c5ccc(-c6ccc(OC)cc6)cc5c4CCN3C(=O)[C@H]2[C@H](C)O)cc1	?	/	.	?	.	/
CSc1ccc(Cl)c(C(=O)NCCOc2cc(C(C)C)ccc2C)c1	.	.	.	11.2µM	.	.
COc1ccc(C2=Nn3c(nnc3-c3cc(OC)ccc3OC)SC2)c(OC)c1	/	.	/	/	/	/
CCC(C(=O)NC(=O)NC(C)=O)c1ccccc1 (stereo not given)	/	/	.	/	/	/
c1nc(NCC2CCCO2)c2ccc(-c3ccc4c(c3)OCO4)cc2n1 (stereo not given)	/	.	/	/	/	/
O=C(Nc1ccc(Cl)cc1)/C(=C/c1cccc(O)c1)c1nc2ccccc2s1	.	.	.	2.8µM	.	.
CC(=O)Nc1cccc(NC(=O)c2c(-c3ccccc3)c(-c3ccccc3)nn(C)c2=O)c1	.	.	/	.	.	/
CCOC(=O)c1sc2nc(CC(=O)OC)nc(N3CCN(c4ccc(OC)cc4)CC3)c2c1C	.	.	.	3.98µM	/	.
N#CC1(Cc2ccc(Cl)cc2)c2ccccc2C=CN1C(=O)c1ccccc1 (stereo not given)	.	.	.	7.9µM	.	.
Cc1c(C=NNc2ccccc2)[nH]c(=O)[nH]c1=O	?	.	.	?	.	/
Cc1ccc2c(CC(=O)Nc3ccc(S(=O)(=O)N4CCCC(C)C4)cc3)coc2c1 (stereo not given)	.	.	/	10µM	.	/
CCOc1ccc(NC(=O)CN(C)C(=O)c2cn(-c3ccc(F)cc3)nc2-c2cccc(OC)c2)cc1OCC	.	.	.	4.5µM	.	.
CC(=O)N(CC(O)CO)c1c(I)c(C(=O)NCCO)c(I)c(C(=O)NCC(O)CO)c1I (stereo not given)	/	/	.	/	/	/
CC(C)(CNC(=O)/C=C/c1ccc(F)cc1)CNC(=O)/C=C/c1ccc(F)cc1	.	.	.	6.31µM	.	.
C=CCNC(=O)c1onc(CSc2ccc(F)c(F)c2)c1C(=O)O	.	.	.	?	.	.
COc1ccccc1NC(=O)CSc1n[nH]c(Cc2ccccc2)n1	.	.	.	.	.	.
CC(CNC(=O)Cn1ccc2cc(S(=O)(=O)N3CCCCCC3)ccc21)c1ccccc1 (stereo not given)	.	?	/	11µM	.	/
Cc1onc(-c2ccccc2)c1CNC(=O)Nc1cccc(Cl)c1	.	?	.	8.91µM	.	.
CCCSc1ncc(Cl)c(C(=O)Nc2sc3c(c2C(=O)NCC)CCCC3)n1	.	.	/	.	/	/
CCCCS/C(N)=N/N=C/c1ccccc1O	2.82µM	.	.	?	.	.
CCC(C)C(C(=O)OCC[N+](C)(CC)CC)c1ccccc1 (stereo not given)	/	/	.	/	/	/
O=C1C2C3C=CC(C4CC34)C2C(=O)N1/N=C/c1ccc(-c2ccc([N+](=O)[O-])cc2)o1 (stereo not given)	.	.	.	.	.	.
SMILES	HEK293 tox	Pin1 inhibitor	GLP-1R agonist	GLP1R inv ag	PGK inhibitor	Tb PFK inh
CC1(C)Cc2c(sc(NC(=O)COc3ccc(Cl)cc3)c2C#N)C(C)(C)N1	.	.	.	5.62µM	.	.
Cc1cc(C)c(-c2csc(NC(=O)/C=C/c3cccs3)n2)c(C)c1	.	.	.	3.16µM	.	.
N#Cc1nc(Cc2ccccc2)oc1N1CCCC1	.	.	.	.	.	.
Cc1ccc(NC(=O)C(OC(=O)c2ccc(O)cc2)c2ccccc2)cc1Cl (stereo not given)	.	.	.	.	/	.
O=C(/C=C/c1cccs1)Nc1cccc(NC(=O)/C=C/c2cccs2)n1	?	?	.	3.98µM	.	.
CCCN(CCC)c1nc(-c2ccccn2)nc2ccccc12	?	.	.	3.5µM	.	.
CC(C)COCc1ccc(O)c2ncccc12	?	.	.	4µM	.	.
O=C1c2ccccc2C(=O)N1c1ccccc1O	/	.	/	/	/	/
O=C(NCc1cccs1)c1nn(-c2ccccc2F)nc1CO	.	.	/	.	.	/
O=C(Nc1nc2cc3c(cc2s1)OCO3)C1=COCCO1	.	.	.	2.24µM	.	.
COc1cc(S(=O)(=O)NCCc2c(C)[nH]c3ccc(C)cc23)ccc1Br	.	.	/	10µM	.	/
Cc1ccc2onc(CNC(=O)Nc3cc(F)ccc3F)c2c1	.	.	/	?	.	/
CC(CCc1ccccc1)NC(=O)Cn1c(=O)nc(-c2ccccc2)c2ccccc21 (stereo not given)	.	.	/	.	.	/
Cc1cccc2cc(C#N)c(NCCCNS(=O)(=O)c3ccc(Cl)cc3)nc12	.	.	.	10µM	.	.
Cc1nn(Cc2ccc(Cl)cc2Cl)c(C)c1NC(=O)NC12CC3CC(CC(C3)C1)C2	.	.	.	5.01µM	.	.
CCCNC(=S)N1CCC(Cc2ccccc2)CC1	?	.	.	7.08µM	.	.
COc1ccc(CN2CSC(=S)N(Cc3ccccc3)C2)cc1	?	.	.	10µM	.	.
Cc1ccc(S(=O)(=O)c2nc(S(=O)(=O)c3ccccc3)sc2NCCCOC(C)C)cc1	.	.	/	.	.	/
Cc1ccc(NS(=O)(=O)c2cc3c(cc2-c2ccco2)NC(=O)CO3)cc1C	/	.	/	/	/	/
Cn1ccnc1SCC(=O)c1ccc(Cl)cc1	.	.	.	.	.	.
Cc1csc2nc(COC(=O)c3ccc(F)cc3)cc(=O)n12	.	.	/	?	.	/
Cc1cc2c(s1)c1cnn(Cc3cccc(Cn4ncc5c6sc(C)cc6n(C)c5c4=O)c3F)c(=O)c1n2C	/	.	/	/	/	/
CC1=C/C(=N\NC(=S)Nc2cccnc2)CC(C)(C)C1	1µM	.	.	3.98µM	.	.
Clc1cccc(NCc2nnc(SCc3ccccc3)o2)c1	.	?	.	7.08µM	.	?
N/C(=N\OC(=O)COc1ccc(Cl)cc1Cl)c1ccccn1	.	.	.	?	.	.
CC1CC(C)CN(c2oc(Cc3ccccc3)nc2C#N)C1 (stereo not given)	.	?	.	11.2µM	.	.
Cc1cccc(Cn2nc(C(C)(C)C)cc2C(=O)Nc2ccc(F)cc2)c1	?	.	.	5.01µM	.	.

Screens (PubChem)
